Assay in all cases: qHTS profiling for inhibitors of Plasmodium falciparum proliferation (AID 504749); also: nearly all actives have a fitted effect of over 60% in size
Settings in all cases: P. falciparum in erythrocytes, SYBR Green DNA, 72 h; series mostly up to 28.7 µM
A general note: qHTS replaces the single test concentration by a dilution series.

Experiment [1] has as its system CP217. Summed up: (§1)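 Parasite proliferation within erythrocytes, 72 h exposure. Endpoint: SYBR Green I fluorescence after overnight lysis at room temperature. Controls: 0.29 uM artemisinin, DMSO.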
Experiment [2] deals with CP237. Summed up:
as §1

In experiment [3] the test system is CP238. Summed up: as §1
Experiment [4] concerns CP247. A digest of the protocol: as §1
In experiment [5] the test system is CP250. A digest of the protocol:
as §1

The subject of experiment [6] is CP252. Summed up: as §1
Experiment [7] has as its system CP256. A digest of the protocol:
as §1

Experiment [8] has as its system CP260. Summed up:
as §1

Experiment [9] concerns CP262. A digest of the protocol:
as §1

Experiment [10] relates to CP265. A digest of the protocol: as §1
Experiment [11] has as its system CP266. A digest of the protocol:
as §1

The subject of experiment [12] is CP269. A digest of the protocol: as §1
The subject of experiment [13] is CP286. Summed up: as §1
For experiment [14], the system named is CP194. Summed up:
as §1

The subject of experiment [15] is CP203. A digest of the protocol:
as §1

In experiment [16] the test system is CP211. Summed up:
as §1

The test system of experiment [17] is CP215. A digest of the protocol: as §1
The test system of experiment [18] is CP268. Summed up: as §1
Experiment [19] relates to CP291. Summed up: as §1
Experiment [20] deals with CP201. Summed up:
as §1

Records with an inconclusive call do not appear. Active and inactive are the calls of the source. Calls follow the shape of the dose curve; as a rule, active = well fitted inhibition curve with a large enough effect; inconclusive = small, poorly fitted or top-dose-only effect; inactive = flat fitted curve, though single readings scatter.

Here are results for 20 compounds from PubChem BioAssay (NCATS).
Potency is read from the fitted curve at half-maximal effect.

With `CSCCC(N)C(=O)O` (stereo unspecified), the Potency entry in [1], in [2], in [3], in experiment [4], in [5] and in [6] was “inactive” in each case. The Potency result in experiment [7], in [8], in experiment [9], in experiment [10], in [11] and in experiment [12] was “inactive” each time. Moreover, the Potency result in experiment [13] is “inactive”.

For `NC(=S)N=Nc1ccc(NN=C(N)N)cc1`, the Potency in experiment [14] was 7.57 µM (active); in [15], 12 µM (active); in [16], 7.57 µM (active); in experiment [17], 7.57 µM (active); in experiment [1] it was 12.6 µM (active); in experiment [2], 10 µM (active). Besides, the Potency was 11.2 µM (active) in [3]; 11.2 µM (active) in [4]; 8.91 µM (active) in experiment [6]; 1.58 µM (active) in experiment [7]; 7.94 µM (active) in [8]; 6.01 µM (active) in experiment [9]. In addition, the Potency in [10] was 12.6 µM (active); in experiment [18], 9.53 µM (active); in [12], 6.75 µM (active); in experiment [13] it was 4.47 µM (active); in [19] it was 8.49 µM (active).

In the case of `O=C(CCCN1CCN2CCCC2C1)c1ccc(F)cc1` (stereo unspecified), the Potency entry in experiment [20], in [15], in experiment [17], in experiment [1], in [4] and in experiment [5] was “inactive” in each case. In addition, the Potency result in experiment [6], in experiment [9], in [11], in experiment [18], in experiment [12] and in experiment [13] was “inactive” in each case. Also, the Potency result in experiment [19] was “inactive”. The Potency in experiment [2] is 10 µM (active).

As for `O=P(O)(O)OC[C@H]1O[C@](O)(COP(=O)(O)O)[C@@H](O)[C@@H]1O`, the Potency entry in [20], in experiment [15], in experiment [16], in experiment [17], in experiment [1] and in experiment [2] was “inactive” throughout. Further, the Potency entry in experiment [3], in experiment [4], in experiment [5], in experiment [6], in experiment [7] and in experiment [8] was “inactive” in each case. For the same compound, the Potency result in [9], in experiment [10], in [11], in [18], in experiment [12] and in experiment [13] was “inactive” in each case. Besides, the Potency entry in [19] was “inactive”.

With `C/C(=C\C(=O)OCCCCCCCCC(=O)O)C[C@@H]1OC[C@H](C[C@@H]2O[C@H]2[C@@H](C)[C@H](C)O)[C@@H](O)[C@H]1O`, the Potency in experiment [14] was 0.135 µM (active); in experiment [7], 0.316 µM (active); in experiment [12] it was 0.239 µM (active).

For `O=C(c1cc2ccccc2o1)N1CCN(Cc2ccccc2)CC1`, the Potency entry in [3] and in [11] was “inactive” each time. Further, the figures for the Potency in experiment [7] and in experiment [10] were 10 µM (active) and 8.91 µM (active), respectively.

Consider `CNC(=O)[C@H](Cc1c[nH]c2ccccc12)NC(=O)[C@@H](CC(=O)NO)CC(C)C`, for which the Potency entry in [20], in [6] and in [19] was “inactive” in each case.

Take `OCCOCCOCCO`: the Potency in experiment [17] was 16.9 µM (active). Moreover, the Potency result in [1], in [2], in [3], in experiment [4], in [5] and in [6] was “inactive” in each case. For the same compound, the Potency entry in [7], in [8], in [9], in experiment [10] and in experiment [13] was “inactive” each time.

With `CC(=O)c1ccc2c(c1)N(CCCN1CCN(CCO)CC1)c1ccccc1S2`, the Potency in experiment [1] is 10 µM (active); in experiment [2], 11.2 µM (active); in experiment [4], 11.2 µM (active); in experiment [6], 10 µM (active); in experiment [7] it was 8.91 µM (active); in [10], 11.2 µM (active). The Potency in experiment [18] is 12 µM (active); in experiment [12], 10.7 µM (active); in experiment [13] it was 8.91 µM (active).

As for `CC[C@H]1OC(=O)[C@H](C)[C@@H](O[C@H]2C[C@@](C)(OC)[C@@H](O)[C@H](C)O2)[C@H](C)[C@@H](O[C@@H]2O[C@H](C)C[C@H](N(C)C)[C@H]2O)[C@](C)(O)C[C@@H](C)CN(C)[C@H](C)[C@@H](O)[C@]1(C)O`, the Potency in experiment [1] is 5.62 µM (active); in [2] it was 5.01 µM (active); in experiment [3], 5.62 µM (active); in experiment [6] it was 4.47 µM (active); in experiment [7], 2.24 µM (active); in experiment [10], 10 µM (active). In addition, the Potency in [12] is 1.51 µM (active); in [13], 3.98 µM (active).

For the compound `CCOc1cc(-c2nccc3cc(OC)c(OC)cc23)cc(OCC)c1OCC`, the Potency result in experiment [3] is “inactive”. The Potency in experiment [13] is 8.91 µM (active).

Take `CN1CCc2c(c3ccccc3n2Cc2ccccc2)C1`: the Potency result in [20], in [1], in [3], in [4], in experiment [5] and in experiment [6] was “inactive” each time. Moreover, the Potency result in [7], in experiment [8], in [10], in experiment [11], in experiment [13] and in [19] was “inactive” each time. In addition, in experiment [2], the Potency is 5.01 µM (active).

As for `CN(C)CCC=C1c2ccccc2C(C)(C)c2ccccc21`, the Potency entry in experiment [3] and in experiment [4] was “inactive” each time.

On to `Cn1c(O)c(N=NC(N)=S)c2ccccc21`, for which the Potency result in experiment [20], in experiment [15], in experiment [16], in experiment [11], in [18] and in experiment [12] was “inactive” throughout. The Potency in [2] was 11.2 µM (active); in [4], 8.91 µM (active).

As for `C=CC[N+]1([C@H]2C[C@H]3[C@@H]4CC[C@H]5C[C@H](O)[C@@H](N6CCOCC6)C[C@]5(C)[C@H]4CC[C@]3(C)[C@H]2OC(C)=O)CCCC1`, in experiment [7], the Potency is 11.2 µM (active).

For `CN1CCCC(CN2c3ccccc3Sc3ccccc32)C1` (stereo unspecified), the Potency entry in [20], in [9], in experiment [10] and in experiment [11] was “inactive” throughout. Also, the Potency in experiment [1] was 10 µM (active).

For `CCN(CC)CCC(=O)N1c2ccccc2Sc2ccc(Cl)cc21`, the Potency entry in [20] is “inactive”. For the same compound, the figures for the Potency in experiment [7] and in experiment [8] were 11.2 µM (active) and 8.91 µM (active), respectively.

Regarding `N#Cc1ccc2c(c1)N(CCCN1CCC(O)CC1)c1ccccc1S2`, the Potency entry in [1], in experiment [6], in experiment [9] and in experiment [11] was “inactive” each time. In experiment [8], the Potency is 11.2 µM (active).

As for `C/C=C/C=C/C(=O)O`, the Potency result in experiment [20], in experiment [16], in experiment [1], in experiment [2], in experiment [3] and in experiment [4] was “inactive” each time. Also, the Potency entry in experiment [5], in experiment [6], in [7], in [8], in experiment [9] and in experiment [10] was “inactive” each time. Further, the Potency result in experiment [11], in experiment [18], in experiment [12], in [13] and in experiment [19] was “inactive” in each case.

With `CC[C@H]1OC(=O)[C@H](C)[C@@H](O[C@H]2C[C@@](C)(OC)[C@@H](O)[C@H](C)O2)C(C)[C@@H](O[C@@H]2O[C@H](C)C[C@H](N(C)C)[C@@H]2O)[C@](C)(OC)C[C@@H](C)C(=O)[C@H](C)[C@@H](O)[C@]1(C)O` (stereo partly specified), the Potency entry in experiment [20], in experiment [3], in [4], in experiment [6], in experiment [10] and in experiment [11] was “inactive” each time. Further, the Potency entry in experiment [18], in experiment [12] and in experiment [19] was “inactive” throughout. Further, the Potency in [2] was 7.94 µM (active); in [7], 1.26 µM (active); in experiment [8], 5.62 µM (active); in experiment [13], 8.91 µM (active).
